Pf growth 96h – Primary qHTS for delayed death inhibitors of the malarial parasite plastid, 96 hour incubation | P. falciparum luciferase reporter growth, 96 h | hit rate 6.9% among 320,000 | Potency, µM (titrated, usually from 28.7 µM), without a hit: at the top dose activity change, negative = inhibition, actives largely listed as inhibitors | AID 504834, 2011; further: potency means the concentration at half of the fitted maximal effect; on the % scale 0 is the no-effect control and ±100 the full control effect
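Parasite growth measured via integrated firefly luciferase reporter in P. falciparum. Infected erythrocytes at 2% hematocrit, 0.05% parasitemia final were treated 96 hours at 37 C under 5% CO2, and luminescence was read.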
Cycloheximide cs – Cycloheximide Counterscreen for Small Molecule Inhibitors of Shiga Toxin; cell reporter, cycloheximide protein synthesis inhibition counterscreen; max response, %; AID 2314, 2010; hit rate 12% among 300,000; in the data active means max response mostly above about 13%, no sharp cut-off; inactive means mostly below about 14%; further: read at 38.3 µM for the half of the compounds with a filed dose; 0% is about no effect
Pf growth 48h – Primary qHTS for delayed death inhibitors of the malarial parasite plastid, 48 hour incubation; P. falciparum luciferase growth in erythrocytes, 48 h; Potency, µM (doses to about 28.7 µM), for inactives: top-dose activity change, negative = inhibition, most hits filed as inhibitors; hit rate 5.9% among 310,000; AID 504832, 2011; further: potency means the concentration at half of the fitted maximal effect; on the % scale 0 is the no-effect control and ±100 the full control effect
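Read-out is firefly luciferase luminescence from an integrated reporter in P. falciparum, so falling signal marks reduced parasite growth. Infected erythrocytes were at 2% hematocrit and 0.1% parasitemia (final) in Albumax-supplemented RPMI 1640.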
NS1 inh – qHTS Assay for Inhibitors of Influenza NS1 Protein Function. hit rate 0.4% among 270,000. Potency, µM (doses to about 46.1 µM), inactives show at the highest dose activity, positive = more growth; calls by dose curve; further: potency means the concentration at half of the fitted maximal effect; actives are rising curves; nearly all actives have a fitted effect of over 50% in size
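OD600 was taken as the measure of yeast growth restored by compound in an NS1-expressing S. cerevisiae strain. Cells had been washed out of glucose medium and diluted 1:100 into galactose -URA medium, pH 6.0.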
Shiga toxin inh – A qHTS for Small Molecule Inhibitors of Shiga Toxin. Vero cells, Shiga toxin protein synthesis inhibition reporter. inhibition, % at 38.7 µM. hit rate 9.2% among 290,000. AID 2315, 2010; in the data active means inhibition mostly above about 28%, no sharp cut-off; inactive means mostly below about 43%; further: 0% is about no effect
* = called active by the depositor; i = inactive; ? = inconclusive; · = no result shown; + = active, no number. In the library only some 21% were active in any assay of this set; here they are far more common. Unless noted, the call rests on the fitted dose curve; in most records, active means well fitted inhibition curve with a large enough effect; inconclusive means small, poorly fitted or top-dose-only effect, or another doubt; inactive means no such curve, though single readings can be large or run the other way.

SMILES	Pf growth 96h	Cycloheximide cs	Pf growth 48h	NS1 inh	Shiga toxin inh
NC(=O)C1CCN(C(=O)NC(=O)c2ccccc2)CC1	-4%	-1	-8%	8%	-8
O=C(Cn1nc(C(F)(F)F)c2c1CCCC2)NCCN1CCOCC1	15µM*	-1	12µM*	-4%	-7
CC1CCCCN1CCCNC(=O)c1c(O)nc2ccccn2c1=O (stereo unspecified)	11%	3	16%	-18%	21
O=C(CNC(=O)c1ccc(Br)o1)Nc1ccncc1	-9%	·	8%	·	·
Cc1ccc(Nc2cc(C)nc3ncnn23)c(C)c1	1.5µM*	-1	-10%	-1%	·
COc1ccc(CCNC(=O)CSCc2c(F)cccc2Cl)cc1OC	-9%	1	-21%	-4%	-1
COCCNC(=O)CSc1nc2ccc(N3CCOCC3)cc2c(=O)n1CCc1ccccc1	-25%	14*	0%	-40%	+
COc1ccc(-c2cc(C(F)(F)F)nc(SCC(=O)NCc3cccs3)n2)cc1OC	54%	-4	?	?	-2
CS(=O)(=O)c1ccc2nc(NC(=O)c3ccc(Cn4cc(Br)cn4)o3)sc2c1	?	8	-15%	5%	17
O=C(NCC1CCCO1)c1ccc(N2CCCCC2)nc1 (stereo unspecified)	?	28*	62%	1%	40*
COC(=O)c1ccc(CC(C(=O)c2ccccc2)N(C)C)cc1 (stereo unspecified)	?	48*	·	-2%	107*
Cc1csc(NC(=O)CCSCCc2ccccn2)n1	9.3µM*	-6	·	-7%	-6
O=C1CN(C(=O)OCc2ccccc2)c2ccccc2N1	?	26*	60%	-18%	69
O=C1N=C(N2CCOCC2)S/C1=C1\C(=O)N(Cc2ccccc2)c2ccccc21	?	15	15%	4%	24
O=C(NC1CC1)c1cccc(NC(=O)c2cc(S(=O)(=O)N3CCOCC3)ccc2Cl)c1	?	·	-5%	·	·
COc1ccc(C(=O)CN2C(=O)C(C)(C)Oc3ccc(C(=O)N4CCCCCC4)cc32)cc1	9.3µM*	0	·	-1%	-6
O=C1CSC(c2cn(-c3ccccc3)nc2-c2ccccc2)N1Cc1ccco1 (stereo unspecified)	2.9µM*	19*	13µM*	-58%	35
COc1ccc(Cn2c(S(=O)(=O)CC(N)=O)nc3ccccc32)cc1[N+](=O)[O-]	1%	1	?	-3%	3
COc1cccc2cc(CC(=O)c3ccc(C)c(C)c3)c(=O)oc12	?	11	11%	-4%	-7
COC1c2ccccc2C(=O)N1Cc1ccc(F)cc1 (stereo unspecified)	18%	-1	-1%	7%	1
Cc1ccc(C)c(N(C(=O)Cc2cccs2)C(C(=O)NC2CCCC2)c2ccc(C)o2)c1 (stereo unspecified)	-12%	-4	?	6%	4
Cc1ccc(CSc2ncn(-c3ccccc3)n2)cc1	?	36*	·	-117%	86*
O=C(/C=C/c1ccc([N+](=O)[O-])cc1)c1ccco1	?	-3	7%	-23%	-3
O=C(/C=C/C=C/c1ccccc1)CC1(O)C(=O)Nc2ccccc21 (stereo unspecified)	?	19*	15%	·	37
COc1ccccc1C(=O)C1CCCN(C(=O)CSc2ccccn2)C1 (stereo unspecified)	10µM*	-1	6%	-4%	4
SMILES	Pf growth 96h	Cycloheximide cs	Pf growth 48h	NS1 inh	Shiga toxin inh
COc1cccc(/C=N/NC(=O)CNC(=O)COc2ccccc2)c1O	-36%	11	?	-8%	32
CC(C)CN(C(=O)C1CCCO1)C1CCS(=O)(=O)C1 (stereo unspecified)	23%	·	9%	·	·
COCc1nnc(NC(=O)c2ccccc2[N+](=O)[O-])s1	33%	0	16%	5%	-10
O=c1oc2ccccc2c(Nc2cc3ccccc3cc2O)c1[N+](=O)[O-]	17%	53*	39%	0%	111*
CCc1ccc(N(CC(=O)N2CCOCC2)S(C)(=O)=O)cc1	13µM*	2	-5%	5%	·
COC(=O)C1=C(C#N)NC(C)=C(C(=O)OC(C)C)C1c1cccc([N+](=O)[O-])c1 (stereo unspecified)	1.2µM*	·	7.6µM*	·	·
Cc1ccc(NC(=O)N(Cc2ccco2)C(C)c2ccco2)cc1C (stereo unspecified)	?	10*	?	-61%	-14
O=C(c1ccc(COc2ccccc2Br)cc1)N1CCCCC1	62%	34*	·	-81%	50*
Cc1ccc2c(Cl)c(C(=O)NCC(c3ccco3)N3CCCC3)sc2c1 (stereo unspecified)	?	6	?	-2%	-4
